This is a sample that favours compounds with a hit; in the whole collection about 1.8% have one here.
iPSC survival up – enhancers of human iPSC single-cell survival. hiPSC single-cell survival, ATPlite luminescence; 100% = ROCK inhibitor wells, 0% = DMSO. survival enhancement, % at 20 µM. actives 0.044% (n = 360,000). AID 602274; in the data active = survival enhancement above about 18%;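 also: cells exposed to compounds for 16 hours before the ATP read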
ABCB6 inh 2 – inhibitors of human ABC transporter ABCB6; AID 602162; K562-ABCB6 porphyrin accumulation, flow cytometry, 1 h; active compounds read low; fluorescence ratio to DMSO, % at 10 µM; actives 0.19% (n = 360,000);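 active = fluorescence ratio to DMSO below 75%, the collection mean minus 3 SD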;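 also: signal is porphyrin accumulated inside mitochondria; lower ratio means ABCB6 inhibition with less porphyrin fluorescence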
ARNT-TACC3 inh – ARNT/TACC3 interaction disruption; AlphaScreen His-ARNT PAS-B/GST-TACC3 binding, luminescence; TACC3 fragment carries E629A point mutation; inhibition, % at 9.99 µM; actives 0.66% (n = 390,000);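 active = mean inhibition of replicates at least 50% and at least half of replicates each reaching 50%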
CendR NRP1 mod – modulators of CendR peptide binding to human neuropilin-1 | FAM-RPARPAR peptide binding to NRP-1, fluorescence polarization | inhibition, % at 25 µM | O14786 | actives 0.85% (n = 360,000);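 active = inhibition or corrected inhibition above about 18%, plus a signal ratio from 0.5 to 1.5, limit read from the data, passing the limit was not always enough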
Target sequence (O14786 whole entry, looked up): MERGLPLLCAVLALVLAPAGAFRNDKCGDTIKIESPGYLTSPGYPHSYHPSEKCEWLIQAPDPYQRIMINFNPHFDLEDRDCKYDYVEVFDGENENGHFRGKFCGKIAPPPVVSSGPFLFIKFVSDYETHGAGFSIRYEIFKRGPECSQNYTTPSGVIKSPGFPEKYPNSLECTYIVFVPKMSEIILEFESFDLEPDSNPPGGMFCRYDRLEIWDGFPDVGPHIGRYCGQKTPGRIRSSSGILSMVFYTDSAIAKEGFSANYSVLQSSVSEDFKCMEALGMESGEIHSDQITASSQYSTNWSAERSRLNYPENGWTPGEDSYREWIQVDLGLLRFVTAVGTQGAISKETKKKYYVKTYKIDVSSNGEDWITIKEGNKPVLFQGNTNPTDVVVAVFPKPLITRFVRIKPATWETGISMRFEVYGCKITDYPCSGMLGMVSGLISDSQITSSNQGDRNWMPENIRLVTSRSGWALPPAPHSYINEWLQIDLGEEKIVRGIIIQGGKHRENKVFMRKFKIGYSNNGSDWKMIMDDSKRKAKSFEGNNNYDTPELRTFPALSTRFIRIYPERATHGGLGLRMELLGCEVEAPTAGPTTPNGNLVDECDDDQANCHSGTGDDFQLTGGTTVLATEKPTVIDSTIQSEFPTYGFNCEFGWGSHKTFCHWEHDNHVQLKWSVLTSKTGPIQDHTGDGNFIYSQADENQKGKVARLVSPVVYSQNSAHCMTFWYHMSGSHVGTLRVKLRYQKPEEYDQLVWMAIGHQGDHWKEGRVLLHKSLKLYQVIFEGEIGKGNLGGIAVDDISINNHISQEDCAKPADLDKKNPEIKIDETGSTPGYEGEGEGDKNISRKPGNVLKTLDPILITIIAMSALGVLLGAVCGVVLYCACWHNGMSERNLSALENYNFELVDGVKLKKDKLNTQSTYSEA
GSIS activator – primary screen for activators of insulin secretion dependent on glucose, INS-1E cells, GLuc reporter luminescence. INS-1E GLuc reporter insulin secretion, 2-3 h. actives 0.61% (n = 370,000). activation, % at 16.6 µM;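 active = lowest replicate activation of at least 40%, so every replicate reaches that level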
Each line names hits and unclear results; the compound was inactive in the other large screens.

CCOc1ccc(Nc2oc(-c3cccc(Cl)c3)nc2C#N)cc1	GSIS activator 106.0
C/C=C/c1cnc2c(c1)C(=O)N([C@H](C)CO)C[C@H](C)[C@H](CN(C)C(=O)Nc1ccc(C(F)(F)F)cc1)O2	none (no result: iPSC survival up, ABCB6 inh 2, CendR NRP1 mod)
COc1ccccc1S(=O)(=O)N1CC[C@@H]2[C@H]1c1cc(-c3cccc(C#N)c3)ccc1N[C@@H]2CO	none (no result: iPSC survival up, ABCB6 inh 2, CendR NRP1 mod)
Nc1nc(N)nc(-c2ccccn2)n1	ARNT-TACC3 inh 64
COc1cc(C=NO)nc(-c2ccccn2)c1	ARNT-TACC3 inh 59
CCOc1ccc(CCNC(=O)c2cc(C)on2)cc1OCC	GSIS activator 55
COc1ccc(-c2cnnn2-c2ccc(N)cc2)cc1OC	GSIS activator 53
O=C(c1cccnc1)N1C[C@H]2[C@@H](c3ccccc31)[C@H](CO)N2Cc1ccc2c(c1)OCO2	none (no result: iPSC survival up, ABCB6 inh 2, CendR NRP1 mod)
COc1cc2cc(Oc3ccc4ccc(=O)oc4c3)c(=O)oc2cc1OC(=O)/C=C/c1ccccc1	CendR NRP1 mod 27
O=C(COc1ccccc1)N/N=C/c1sc(=O)n(Cc2cccc(C(=O)O)c2)c1Cl	none
Cc1ccc(Cn2c(=N)n(CC(O)COc3ccccc3)c3ccccc32)cc1 (stereo not given)	CendR NRP1 mod 24
CCCN1[C@@H]2Cn3c(ccc(-c4ccccc4F)c3=O)[C@H]1[C@@H](C(=O)NCCOC)[C@@H]2CO	none (no result: iPSC survival up, ABCB6 inh 2, CendR NRP1 mod)
COc1cccc(CNC(=O)CCC2CCCN(C(=O)c3cccc(Cl)c3)C2)c1 (stereo not given)	none
O=C(Nc1nc(-c2ccccc2)c(-c2ccccc2)o1)c1ccc(F)cc1	ARNT-TACC3 inh 46 (no result: GSIS activator)
COc1ccc(CSc2n[nH]c(C)n2)cc1[N+](=O)[O-]	none
CCc1nnc(NC(=O)CSc2ncnc3scc(-c4ccc(C)cc4)c23)s1	none (no result: GSIS activator)
NC(=O)C1=C[C@H](c2ccc(C(F)(F)F)cc2)C[C@H](OCCCCO)O1	none
O=C(O)c1cccc(Cn2c(Cl)c(/C=N/NC(=O)c3ccc(O)cc3)sc2=O)c1	ARNT-TACC3 inh 41
COc1ccc(OC)c(NC(=O)C(CC(C)C)NC(=O)C2CCCCC2)c1 (stereo not given)	iPSC survival up 24 (no result: GSIS activator)
CNC(=S)NNC(=O)c1ccccc1Cl	CendR NRP1 mod 25 (no result: ARNT-TACC3 inh, GSIS activator)
COc1ccc(NC(=S)Nc2cccc3cnccc23)cc1	ARNT-TACC3 inh 15
Cc1sc2nc(SCC(=O)N(CCO)CCO)n(C3CCCCC3)c(=O)c2c1C	CendR NRP1 mod 24
CC(C)(C)OC(=O)[C@H](CCCCN)NC(=O)c1nc[nH]c1C(=O)NCCCCCN	CendR NRP1 mod 21
Cc1nn(-c2ccccc2)c(N2CCCC2)c1C=O	none
COc1ccc(-c2ccc(SCc3cccnc3)nn2)cc1OC	GSIS activator 47
Cc1ccnc(NC(c2cccnc2)c2ccc3cccnc3c2O)c1 (stereo not given)	ARNT-TACC3 inh 61
Cc1cc(C)nc(NS(=O)(=O)c2ccc(NC(=O)c3nn(-c4ccccc4)ccc3=O)cc2)n1	none
COc1ccccc1CNC(=O)Cc1ccc(C)cc1	CendR NRP1 mod 43.1
C[C@@H](NC(=O)C[C@@H]1C=C[C@@H](NC(=O)CN2CCOCC2)[C@@H](CO)O1)c1ccccc1	none (no result: iPSC survival up, ABCB6 inh 2, CendR NRP1 mod)
Cc1nn(Cc2ccccc2)c(C)c1C(=O)N1CCN(CC(=O)Nc2ccc(F)cc2)CC1	none
COCC(=O)N1CC[C@H]2[C@@H]1c1cc(-c3ccc(OC)cc3)ccc1N(C)[C@H]2CO	none (no result: iPSC survival up, ABCB6 inh 2, CendR NRP1 mod)
Cc1ccc(S(=O)(=O)/N=C2/C=C(C3C(=O)CC(C)(C)CC3=O)C(=O)c3ccccc32)cc1	none (no result: GSIS activator)
CC(=O)N(/N=C1\Sc2ccccc2C1=O)c1ccc(C)cc1C	none (no result: GSIS activator)
CC(=O)N(/N=C1\Sc2ccccc2C1=O)c1ccccc1C	ARNT-TACC3 inh 59.0 (no result: GSIS activator)
CCNc1nc(NCC)nc(N(C)N)n1	ARNT-TACC3 inh 70.2 (no result: GSIS activator)
C[C@H](CO)N1C[C@H](C)[C@H](CN(C)C(=O)Nc2ccccc2)OCCCC[C@H](C)Oc2ccc(NC(=O)c3ccncc3)cc2C1=O	none (no result: iPSC survival up, ABCB6 inh 2, CendR NRP1 mod)
COCc1cc(C)nc(OCC(=O)N/N=C/c2cccc(OC)c2)c1C#N	none (no result: GSIS activator)
CO[C@H]1CN(C)C(=O)c2ccc(NC(C)=O)cc2OC[C@@H](C)N(C(=O)C2CCCCC2)C[C@H]1C	none (no result: iPSC survival up, ABCB6 inh 2, CendR NRP1 mod)
C=C1C(=O)C23C(O)C1CCC2C12CCCC(C)(COC(C)=O)C1C(O)C3(O)OC2 (stereo not given)	GSIS activator 162
CC(C)[C@H]1C=C(C(=O)O)O[C@@H](OCCCCO)C1	CendR NRP1 mod 26.0
COc1ccc(-n2sc3ccc(F)cc3c2=O)cc1	none
CCOc1ccc(CCNC(=O)COC(=O)c2cccc(N(C)C)c2)cc1OCC	GSIS activator 52
Cc1nnc(SCC(=O)Nc2ccccc2)[nH]c1=O	none (no result: GSIS activator)
COCCNC(=O)C[C@H]1CC[C@H](NS(=O)(=O)c2ccc(C)cc2)[C@H](CO)O1	none (no result: iPSC survival up, ABCB6 inh 2, CendR NRP1 mod)
CCOC(=O)C(NC(=O)Nc1ccccc1)(OCC)C(F)(F)F (stereo not given)	none
COCc1cc(C)nc(OCC(=O)N/N=C/c2ccc(O)cc2O)c1C#N	ARNT-TACC3 inh 73
Cc1ccc(NC(=O)Nc2cccs2)nc1	CendR NRP1 mod 25 (no result: GSIS activator)
O=C(O)c1ccc(/C=N/n2c(C3CCCCC3)n[nH]c2=S)cc1	GSIS activator 63
COCC(=O)Nc1ccc2c(c1)[C@@H]1C[C@@H](CC(=O)NCc3ccccn3)O[C@@H](CO)[C@@H]1O2	none (no result: iPSC survival up, ABCB6 inh 2, ARNT-TACC3 inh, CendR NRP1 mod)
CCOc1ccc(C(=O)O/N=C(\N)c2ccccn2)cc1OCC	GSIS activator 87
COC(=O)c1nnn(-c2ccccc2)c1N	none (no result: GSIS activator)
O=C(Cc1ccc([N+](=O)[O-])cc1)Nc1cccc(C(=O)N2CCOCC2)c1	none
COc1ccccc1NC(=O)c1ccc(C(=O)Nc2ccccc2OC)nc1	none
N/C(=N\OC(=O)c1ccc(Cl)cc1)c1ccccn1	CendR NRP1 mod 20
COc1ccc(S(=O)(=O)N2CCCCC2)cc1NC(=O)C1CC1C (stereo not given)	GSIS activator 40
CCS(=O)(=O)c1ncc(Cl)c(C(=O)Nc2ccccc2OC)n1	ABCB6 inh 2 69.0
COC(=O)c1ccc(OC)c(OC2CCCC2)c1	GSIS activator 47
CC(C)NC(=O)Nc1ccc2c(c1)C(=O)N([C@@H](C)CO)C[C@@H](C)[C@H](CN(C)Cc1ccncc1)OCCCC[C@@H](C)O2	none (no result: iPSC survival up, ABCB6 inh 2, CendR NRP1 mod)
COc1ccc(S(=O)(=O)N2CCCCC2)cc1NC(=O)c1c(F)cccc1Cl	CendR NRP1 mod 26
CC(C)c1cc(C(C)C)n2nc(N)nc2n1	GSIS activator 89
Cc1ccc(Nc2c(-c3ccccc3O)nc3ncccn23)cc1	CendR NRP1 mod 25
O=C(O)C[C@@H]1C=C[C@@H](NC(=O)CCN2CCCCC2)[C@H](CO)O1	none (no result: iPSC survival up, ABCB6 inh 2, ARNT-TACC3 inh, CendR NRP1 mod)

Bioassay records (PubChem)
